# Measured values: the supplement of paper PMC12645437, “Orthogonal IMiD-Degron Pairs Induce Selective Protein Degradation in Cells” (ACS Chemical Biology, 2025)
# Whole data set: some 8,300 sequences, median “log2 fold change of degron read counts, EGFP-low vs EGFP+ sorted cells (limma voom), compound-induced degradation” near -1.1, cut for the highest 2% near 3.2. What follows is part of a selection rich in the highest values, with near analogues and random picks from the rest.
# T1: CRBN, Q96SW2
# T1 chain: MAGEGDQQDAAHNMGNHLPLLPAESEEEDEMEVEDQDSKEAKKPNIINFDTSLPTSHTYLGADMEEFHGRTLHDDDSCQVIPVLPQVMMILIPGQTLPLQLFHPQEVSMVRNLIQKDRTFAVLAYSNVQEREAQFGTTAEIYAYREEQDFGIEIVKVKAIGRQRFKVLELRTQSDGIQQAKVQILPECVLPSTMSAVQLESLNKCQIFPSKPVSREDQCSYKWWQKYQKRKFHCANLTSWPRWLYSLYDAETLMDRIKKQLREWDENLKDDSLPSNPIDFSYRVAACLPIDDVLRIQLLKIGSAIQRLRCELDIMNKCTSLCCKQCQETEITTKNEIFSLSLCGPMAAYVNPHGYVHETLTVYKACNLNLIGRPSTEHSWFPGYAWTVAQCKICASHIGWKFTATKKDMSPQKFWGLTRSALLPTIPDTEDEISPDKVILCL
# B1: 46F_47F_49N_50V_52G_53A_54Y_55F_67L_, Q9UKT9 (peptide)
# chain: FFCNVCGAYFTQKGNLLRHIKL
# B2: 46F_47M_49E_50I_52G_53R_54N_55F_67L_, Q9UKT9 (peptide)
# chain: FMCEICGRNFTQKGNLLRHIKL
# B3: 46F_47F_49S_50V_52G_53H_54W_55F_67L_, Q9UKT9 (peptide)
# chain: FFCSVCGHWFTQKGNLLRHIKL
# B4: 46F_47T_49P_50I_52G_53H_54L_55F_67L_, Q9UKT9 (peptide)
# chain: FTCPICGHLFTQKGNLLRHIKL
# B5: 46F_47F_49P_50V_52G_53A_54R_55F_67L_, Q9UKT9 (peptide)
# chain: FFCPVCGARFTQKGNLLRHIKL
# B6: 46F_47A_49P_50V_52G_53A_54R_55F_67L_, Q9UKT9 (peptide)
# chain: FACPVCGARFTQKGNLLRHIKL
# B7: 46F_47D_49P_50V_52G_53A_54R_55F_67L_, Q9UKT9 (peptide)
# chain: FDCPVCGARFTQKGNLLRHIKL
# B8: 46F_47E_49P_50V_52G_53A_54R_55F_67L_, Q9UKT9 (peptide)
# chain: FECPVCGARFTQKGNLLRHIKL
# B9: 46F_47C_49P_50V_52G_53A_54R_55F_67L_, Q9UKT9 (peptide)
# chain: FCCPVCGARFTQKGNLLRHIKL
# B10: 46F_47M_49P_50V_52G_53A_54R_55F_67L_, Q9UKT9 (peptide)
# chain: FMCPVCGARFTQKGNLLRHIKL
# B11: 46F_47H_49P_50V_52G_53A_54R_55F_67L_, Q9UKT9 (peptide)
# chain: FHCPVCGARFTQKGNLLRHIKL
# B12: 46F_47Q_49P_50V_52G_53A_54R_55F_67L_, Q9UKT9 (peptide)
# chain: FQCPVCGARFTQKGNLLRHIKL
# B13: 46F_47V_49P_50V_52G_53A_54R_55F_67L_, Q9UKT9 (peptide)
# chain: FVCPVCGARFTQKGNLLRHIKL
# B14: 46L_47S_49E_50I_52G_53F_54I_55C_67L_, Q9UKT9 (peptide)
# chain: LSCEICGFICTQKGNLLRHIKL
# B15: 46L_47R_49N_50Q_52G_53F_54D_55C_67L_, Q9UKT9 (peptide)
# chain: LRCNQCGFDCTQKGNLLRHIKL
# B16: 46F_47I_49E_50I_52G_53A_54V_55F_67L_, Q9UKT9 (peptide)
# chain: FICEICGAVFTQKGNLLRHIKL
# B17: 46F_47E_49E_50Q_52G_53A_54I_55F_67L_, Q9UKT9 (peptide)
# chain: FECEQCGAIFTQKGNLLRHIKL
# B18: 46L_47A_49E_50I_52G_53F_54E_55C_67L_, Q9UKT9 (peptide)
# chain: LACEICGFECTQKGNLLRHIKL
# Molecular target: T1, CRBN, Q96SW2
# Assay: log2 fold change of degron read counts, EGFP-low vs EGFP+ sorted cells (limma voom), compound-induced degradation; higher = more compound-induced degradation of the degron-EGFP fusion; degrons are variants of IKZF1/3 zinc finger 2; compound dose not given here
# Conditions: Jurkat, 18 h
# [1] = compound: compound 19 (5-tert-butyl-thalidomide)
# [2] = compound: compound 22 (5-morpholino-thalidomide)
# [3] = compound: compound 33 (diphenyl IMiD analogue)
# 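Further: pooled lentiviral library of zinc finger degron-EGFP fusions in mCherry-positive Jurkat cells, FACS-sorted after compound exposure, with degron abundance counted by next-generation sequencing.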
Sequence,log2 fold change of degron read counts [1],log2 fold change of degron read counts [2],log2 fold change of degron read counts [3],log2 fold change of degron read counts (compound: thalidomide)
B1,-0.163,0.227,0.144,-1.05
B2,-2.42,-2.71,-0.582,-1.02
B3,-1.15,-1.58,-1.38,-1.26
B4,-2.23,-2.6,-1.44,-1.57
B5,3.35,3.29,1.72,1.35
B6,3.49,2.28,-0.0911,1.06
B7,3.12,1.66,1.4,2.71
B8,0.67,-0.349,1.42,2.94
B9,2.31,2.41,1.79,2.26
B10,-0.509,0.0794,1.25,0.719
B11,1.99,2.23,0.971,0.937
B12,-0.395,2.27,1.08,3.63
B13,0.0453,2.18,0.744,2.8
B14,0.617,0.753,0.094,0.23
B15,-2.4,-3.02,-2,-2.27
B16,-0.571,1.25,2.53,2.12
B17,-2.86,-2.97,-1.26,-0.499
B18,0.602,-0.739,-1.36,-0.804
